Screening data from PubChem BioAssay.
KAT2A inh: qHTS Assay for Inhibitors of GCN5L2. Histone acetyltransferase KAT2A (Homo sapiens), Q92830. GCN5L2 HAT assay, ThioGlo1 CoA-SH fluorescence. Potency, µM (top dose mostly 58.9 µM), without a hit: at the highest dose activity change, negative = inhibition, hits mostly inhibitors. 390,000 compounds, 0.21% hits
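GCN5L2 (20 nM) in 50mM HEPES pH 7.5, 0.1mM EDTA, 0.01% Tween-20 preincubated 15 min with compounds at room temperature. Reaction started with H3(1-25) 75uM, acetyl-CoA 70uM, ThioGlo1 50uM; CoA-thiol fluorescence (Ex340/Em540) read at 0 and 20 min.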
JMJD2E inh: qHTS Assay for Inhibitors of Human Jumonji Domain Containing 2E (JMJD2E) | AID 2147, 2009 | 230,000 compounds, 1.6% hits | JMJD2E catalytic domain, FDH-coupled NADH fluorescence (FDH is formaldehyde dehydrogenase) | Potency, µM (series often up to 57.1 µM), for the others: top-dose activity change, negative = inhibition, hits mostly inhibitors | Lysine-specific demethylase 4E (Homo sapiens), B2RXH2; active = well fitted inhibition curve with a large enough effect, not every such curve was filed as active; inconclusive = small, poorly fitted or top-dose-only effect, or another doubt; inactive = no such curve, though single readings can be large or run the other way;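 note: 0% = wells with enzyme and -100% = buffer wells without enzyme; nearly all actives have a fitted effect of over 50% in size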
L3MBTL1 block: qHTS Assay for the Inhibitors of L3MBTL1 | Lethal(3)malignant brain tumor-like protein 1 (Homo sapiens), Q9Y468 | AlphaScreen L3MBTL1–H3K9me1 peptide binding | Potency, µM (top dose mostly 57.1 µM), for inactives: at the top dose activity, negative = inhibition, usual class: inhibitors | 230,000 compounds, 0.66% hits | AID 485360, 2010; note: nearly all actives have a fitted effect of over 60% in size
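L3MBTL1 50 nM + b-AHA-H3(1-15)K9me1 75 nM, 30 min RT; compound added, 30 min RT; streptavidin donor/Ni-chelate acceptor beads 10 ug/mL each final, 30 min RT dark; AlphaScreen read.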
BLM helicase inh: qHTS Assay for Inhibitors of Bloom's syndrome helicase (BLM); RecQ-like DNA helicase BLM (Homo sapiens), P54132; recombinant BLM DNA unwinding, fluorescence dequenching; Potency, µM (titrated, usually from 56.1 µM), for inactives: at the top dose activity change, negative = inhibition, usual class: inhibitors; 350,000 compounds, 0.2% hits; AID 2528, 2010;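 note: plate controls were vehicle for no effect and no enzyme for full effect; nearly all actives have a fitted effect of over 35% in size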
RECQ1 inh: qHTS Assay for Inhibitors of RecQ-Like Dna Helicase 1 (RECQ1) | Potency, µM (top dose mostly 57.3 µM), for inactives: at the highest dose activity, negative = inhibition, usual class: inhibitors | 240,000 compounds, 0.54% hits | RECQ1 DNA unwinding, red fluorescence kinetic read | AID 2549, 2010 | ATP-dependent DNA helicase Q1 (Homo sapiens), P46063;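 note: plate controls were vehicle for no effect and no enzyme for full effect; nearly all actives have a fitted effect of over 30% in size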
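50 nM RECQ1T1 preincubated 15 min with compound in Tris pH 8.0 buffer with MgCl2, DTT, Tween-20 and 2.5 ug/ml poly(dI-dC); started with 200 nM TAMRA/BHQ-2 forked duplex and 2 mM ATP. Unwinding read as fluorescence (525/598 nm), two reads 2 h apart.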
APEX1 inh: qHTS Assay for Inhibitors of the Human Apurinic/apyrimidinic Endonuclease 1 (APE1). DNA repair nuclease/redox regulator APEX1 (Homo sapiens), P27695. recombinant APE1, TAMRA/BHQ-2 abasic DNA cleavage fluorescence. Potency, µM (top dose mostly 65.8 µM), without a hit: at the top dose activity change, negative = inhibition, most hits filed as inhibitors. 350,000 compounds, 0.35% hits. AID 2517, 2012;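 note: plate controls were vehicle for no effect and reference inhibitor for full effect; nearly all actives have a fitted effect of over 55% in size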
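Endonuclease cleavage of a quenched abasic-site DNA duplex (50 nM) by APE1 (0.75 nM) was tracked by TAMRA dequenching. Compounds were preincubated with enzyme 15 min at room temperature; data normalized to buffer-only and DMSO wells plus NSC13755 control.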
Numbers without * were called inactive; i = inactive; u = inconclusive; x = no result shown; ! = a repeat was not active; [ ] = another dose, or the depositor's remark. Only a selection was taken, and hits are over-represented in it overall. Unless noted, calls come from the whole dose curve; as a rule, active = well fitted curve in the direction sought with a large enough effect; inconclusive = small, poorly fitted or top-dose-only effect, or another doubt; inactive = no such curve, though single readings can be large; an effect the other way counts as inactive or inconclusive. Unless noted, % is set by controls: 0 for no effect and ±100 for the full control effect; potency is the fitted concentration of half-maximal effect.

SMILES	KAT2A inh	JMJD2E inh	L3MBTL1 block	BLM helicase inh	RECQ1 inh	APEX1 inh
CCN(CC)c1ccc(C(=O)c2ccccc2C(=O)O)c(O)c1	-16%	-10%	u	1%	-8%	-1%
Cc1ccc(C(=O)N/N=C/c2ccc([N+](=O)[O-])s2)cc1	-10%	-1%	-4%	-18%	-5%	u
COCO[C@H]([C@@H](C)C=C(Br)Br)[C@@H](C)COCc1ccc(OC)cc1	x	x	x	1%	-9%	-1%
COc1cccc(/C=N/NC(=O)c2ccc(=O)[nH]n2)c1O	-18%	13µM*	-21%	-6%	i	-3%
CC[C@H](CC[C@@H](C)[C@H]1CC[C@H]2[C@@H]3CC=C4C[C@@H](O)CC[C@]4(C)[C@H]3CC[C@]12C)C(C)C	x	x	x	x	x	5%
O=C(CCC1CCCCC1)Nc1ccccc1-c1ccccc1	3.2µM*	-1%	30%	-9%	-17%	-3%
CCC(=Nc1ccccc1O)C1=C(O)CC(c2ccccc2)CC1=O (centres undefined)	2%	25µM*	-8%	-6%	-3%	0%
N=C(CC(O)COc1ccccc1-c1ccccc1)N1CCCCC1 (centres undefined)	-6%	x	x	-9%	-19%	10µM*!
COCCNC(=O)CN1C(=O)COc2ccc(S(=O)(=O)N3CC(C)CC(C)C3)cc21 (centres undefined)	u	x	3%	2%	x	-1%
CC12CCC(C(=O)N(CSC(=S)N/N=C\c3ccccc3O)C1=O)C2(C)C (centres undefined)	-7%	2%	5.6µM*	-5%	5%	6%
C/C(=N/NC(=O)c1ccncc1)C1=C(O)CC(C)(C)CC1=O	-1%	14µM*	-1%	1%	-6%	-4%
CC(C)(C)c1ccccc1NC(=O)Cn1cnc2cc([N+](=O)[O-])ccc2c1=O	-15%	-5%	19%	-3%	-1%	-5%
COc1cc([N+](=O)[O-])cc(/C=N/NC(=O)c2cc(-c3ccccc3)nc3ccccc23)c1O	-21%	22µM*	-1%	-5%	1%	-9%
Cc1c(C(=O)Nc2nc3ccccc3[nH]2)oc2ccccc12	-21%	3.2µM*	2%	6%	-7%	11%
Cc1nn(-c2ccccc2)c2c1C(c1ccco1)C(C#N)=C(N)O2 (centres undefined)	-8%	14µM*	-30%	-5%	i	-20%
O=C(N/N=C1/C[C@@H](O)[C@@H](O)[C@@H]2[C@H]3C(=O)N(c4ccc(F)cc4F)C(=O)[C@@H]3CC[C@H]12)OCc1ccccc1	x	x	x	2%[12.4 µM]	i[11.5 µM]	24%[12.4 µM]
Oc1c(Cl)cc(CN2CCOCC2)c2cccnc12	-3%	x	u	x	x	24%
C=C(C)C1CCC2(C(=O)O)CCC3(C)C(CCC4C5(C)C(C=O)C(O)C(C)(C)C5CCC43C)C12 (centres undefined)	-27%	-14%	x	-10%	i	u
Cc1cc(C)n(-c2nc3cc(Cl)ccc3nc2Nc2ccc(C)c(F)c2)n1	-2%	x	x	1%	x	x
CC(Oc1ccc(Cl)cc1)C(=O)NNC(=S)NC(=O)c1ccco1 (centres undefined)	2%	20µM*	7%	2%	0%	0%
O=C(CSc1nc2sc3c(c2c(=O)n1-c1ccccc1)CCCC3)N/N=C/c1ccccc1C(=O)O	3%	x	x	u	x	11µM*
COc1ccccc1NC(=S)NNC(=O)c1nn(C)c(C)c1Cl	-3%	14µM*	x	0%	u	0%
Cc1c(C(=O)N/N=C/c2ccc(-c3ccccc3[N+](=O)[O-])o2)sc(N)c1C#N	-5%	2%	-2%	7.9µM*	-10%	1%
O=c1oc2cc(OCc3ccc([N+](=O)[O-])cc3)ccc2c2c1CCCC2	15%	2%	-11%	2%	-3%	11%
O=S(=O)(O)c1cccc2c(N=Nc3ccc(O)c4ncccc34)cccc12	u	x	x	u	x	24µM*
SMILES	KAT2A inh	JMJD2E inh	L3MBTL1 block	BLM helicase inh	RECQ1 inh	APEX1 inh
Cc1c(C)c2cccnc2c2ncccc12	-2%	x	0.79µM*	x	x	-28%
Cc1cccc(-n2c(SCC(=O)N3CCN(c4ccccn4)CC3)nnc2N2CCOCC2)c1	-4%	x	1%	x	x	2%
COc1ccc(/C=N/N=C2/CC(C)(C)Cc3n[nH]c(=O)cc32)cc1	-13%	32µM*	-10%	-3%	-3%	u
O=C(O)c1ccccc1NS(=O)(=O)c1cccc(-n2sc3ccccc3c2=O)c1	0.45µM*	x	x	1%	x	-7%
Cc1sc2ncnc(NCC(O)c3ccc([N+](=O)[O-])cc3)c2c1C (centres undefined)	-3%	x	x	1%	x	2%[12.4 µM]
C/C(=N\NC(=O)Cn1nnc2ccccc21)c1ccco1	-27%	11%	8%	-1%	i	10%
C/C(=N\Nc1nccnc1Cl)c1ccc(O)c(C)c1	-13%	x	-9%[2.29 µM]	5%	x	-3%
CC(/C=C/c1ccco1)=N\NC(=O)CNc1ccc2ccccc2c1	-13%	u	35µM*	-8%	-4%	-8%
CN(Cc1ccc(F)cc1)C(=O)c1ccc(NC(=O)CC2SC(N3CCCC3)=NC2=O)cc1 (centres undefined)	1%	x	-4%	x	x	-3%
O=C(Cn1ncn2c(cc3ccccc32)c1=O)NCc1ccco1	-21%	6%	u	-13%	12%	-1%
CCOC(=O)c1c(N)sc(N)c1C(=O)OCC	-17%	-6%	-8%	1%	-2%	u
CCC(C)N(C(=O)CSc1nnc(C)n1C)C1CCS(=O)(=O)C1 (centres undefined)	2%	x	-1%	x	x	12%
CCS(=O)(=O)c1ncc(Cl)c(C(=O)N2CCN(c3ccc(OC)cc3)CC2)n1	0%	x	x	-5%	x	x
Oc1ccc(/C=N/Nc2nc(N3CCCC3)nc(N3CCCC3)n2)cc1O	-3%	18µM*	-9%	-5%	i	-1%
COc1ccc(C(CC(=O)N2CCOCC2)c2c(OC)cc(OC)c3c(-c4ccccc4)cc(=O)oc23)cc1 (centres undefined)	u	0%	x	22µM*!	-21%	32µM*!
CSc1ncc(CN2CCN(C3CCCCC3)C(CCO)C2)cn1 (centres undefined)	14µM*	1%	7%	-3%	-12%	2%
COc1ccc(-c2nnc(SCC(=O)NCc3ccccc3)nc2-c2ccc(OC)c(OC)c2)cc1OC	-2%	x	x	-3%	x	x
COc1cc(/C=C(\C#N)C(N)=O)cc(CSc2nc3ccccc3s2)c1O	28µM*	-20%	x	-5%	18%	-2%
CN1CCOc2cc(S(=O)(=O)NCc3ccc(S(N)(=O)=O)cc3)ccc21	-2%	x	x	-3%	x	18%
CC(C)C(=O)N(c1ccc2oc(=O)sc2c1)S(=O)(=O)c1cccs1	u	-2%	-6%	-1%	7%	1%
CCOC(=O)N1CCN(c2cc(NCCC(=O)O)c3c4c(onc24)-c2ccccc2C3=O)CC1	u	-23%	8.9µM*	-22%	u	u
